According to the supplement of paper PMC10681739:
± gives the standard deviation of the averaged measurements. Whole data set: some 4,000 sequences, median “arbitrary fluorescence units” near 830, cut for the highest 2% near 6,500. The full list was thinned out, with the highest values kept by preference.

molecular target: RUNX1 (UniProt Q01196); assay: RUNX1 binding intensity (PBM fluorescence), RUNX1 alone (arbitrary fluorescence units); higher = stronger binding; conditions: RUNX1 concentration 2 nM; ETS1 concentration 0 nM
Sequence (Q01196 whole entry): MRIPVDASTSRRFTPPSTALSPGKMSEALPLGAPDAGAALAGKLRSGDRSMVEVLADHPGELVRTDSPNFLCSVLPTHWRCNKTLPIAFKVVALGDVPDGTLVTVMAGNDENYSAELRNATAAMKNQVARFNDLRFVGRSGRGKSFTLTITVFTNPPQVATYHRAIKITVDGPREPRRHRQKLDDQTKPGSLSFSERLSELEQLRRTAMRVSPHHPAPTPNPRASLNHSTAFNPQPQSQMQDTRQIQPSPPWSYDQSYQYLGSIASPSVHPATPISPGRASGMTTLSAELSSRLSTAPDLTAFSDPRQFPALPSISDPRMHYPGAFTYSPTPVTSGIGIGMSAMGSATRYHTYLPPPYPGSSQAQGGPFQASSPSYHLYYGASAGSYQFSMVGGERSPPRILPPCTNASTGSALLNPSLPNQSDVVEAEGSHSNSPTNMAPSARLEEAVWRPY
Method: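 gcPBM on 36-bp genomic-derived probes (partner site mutated) containing one RUNX1 site and no ETS1 site. Recombinant human RUNX1 (2 nM) was incubated alone or with ETS1 (25 nM) and detected by anti-RUNX1 antibody fluorescence. Values are medians over 4 replicate spots (not normalised). The probes sit in constant array flanks that are not printed.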

Row | Sequence | RUNX1 binding intensity
1 | GACAGTTTTCGGGCCTAGTTTGCGGCTGCTCCTGCC | 891
2 | GACTCGCTCTGCGGCCCCACGCAGGGAGCCTCCTTG | 905
3 | CGTCCCCGCAAAGCCGCGGCAGAAACTCCCGGCGGT | 1270
4 | CACCCCGCCTCTGCGGGACCACTTCAGGCGCCTTCT | 876
5 | GTGGCGCGGTGGGGCGCGGACCCGAAACTGCCAAGT | 706
6 | TCCGCTTCTGTGGTCTGATCTTGCTGGGGCTGAACC | 1090
7 | GGGGGGGTGCGGTCCTGGTCGGGAGGAGGTGGAGAG | 869
8 | CTTCTTGCTGCTGAGACTGATACAGCCCGCAAAGCT | 816
9 | ACAGACAGCAGCCTGAGCTCGTGGTTAGAACACCCT | 796
10 | TGCGCCGGGAGTGCATGAGCTGCCGATGTGGTGCTT | 697
11 | AGGCTCATTGCCTGTTTTCATGTGGTTTAGAGAAAA | 1030
12 | ACGCCGCGCATACGCGCTTTACGGCGGCCGCAAAAT | 801
13 | GAGGAGGAGGTGCGCTGGCTGTTCTGCTGCGGGCCG | 704
14 | CTGTGCGGTCATGTGACGGAGGCCTGAAGGCAGGTC | 1410
15 | GGAGGCTGTGGTGAGGAAAGAGGAGGTGACACTCCT | 883
16 | CACTTGGTCTTGCTGCCCTTGTGGCCCTAACACCCT | 841
17 | TAAGGCTGTGTGGCTTCCAGATCAAAAACCGCAAAA | 8380
18 | TTTGTTGTTCAGGGTGCGAGGCGGCCGCAGCTTCCA | 936
19 | CTGGCCGTGGCGTACGGGAGCTGTGGGGCCGTCCCC | 728
20 | TTTGCACACATGCTGGCCTCCGCCTGACCACCTCCT | 985
21 | TGGCCCCGGGGCCCCACAACGGCTTCATGTGTCCCG | 693

Row | Sequence | RUNX1 binding intensity
22 | GCTTTGCAGTGTCCTCTATGGAACACCACACACAGT | 809
23 | TCCAAGGCGCAAAAAACCCGCCCTAAACCGCACCCC | 1630
24 | GGGATCCTTCAGCTCCGGGTTAACCCCGACCGCGCC | 697
25 | ATGCCAAGGGACCTCCCTCCACAACCGCCCCCAGCT | 930
26 | CGAGCCGCCTTGCTCCCCGGCCCACAGCCCAGCACT | 889
27 | TCACAATCGCCCACAAAGACAGCAAGTAACTGTCAG | 892
28 | AGACTAGAGGCGGTTGTGTGAGTCAGAAAGAGGGGC | 724
29 | CTCGGGATTTGTGGTCCACCCGGCTGAACTCGCGGC | 788
30 | TCCCTCCTTGCGCTCTGGTTTTGTGGTTGCTTGCTG | 1120
31 | TGATCAGGCAGGAGAAGCGCAGAGGTGGACCCGCAA | 751
32 | CCTAGAACCGTAAGAGAAAGGGGCTGCGGTGCAGCA | 745
33 | GGTCTGCGGCGCGCGGGATGCTGGGCAATGTAGTTT | 784
34 | AAAACGCGCAAATACGGTGGCTGCGGCCCGCGGGCA | 693
35 | GCACACAGTGCGGTTGGCTTCCAGCTTCATGTTGGC | 1470
36 | TGGGACCGCTAATCGGAGAGGGTGCGCAAACGCTGG | 658
37 | ATAACTTGCGGCAAATGCTGGAGGCAGTACCGCCTT | 840
38 | CCGAGTGGCGGTTGTTTCAAGATGGCGGAGGTGGCA | 789.5 ± 6.2
39 | CCGCTTACGGCCTTCGCCCGGCTTACCCGCGTCGCA | 1030
40 | CTCATAACCGCTAACTCAACCTCTAACATTTGCTGT | 3220
41 | CTCCTGCGGCGACACGCCTAGCAGACGGCGCAAGGC | 773
42 | GCCCCTGATAGCGTCCTCACCATCCCCACAGCGCCT | 1100

Row | Sequence | RUNX1 binding intensity
43 | AGGGTTTGTGGGACCTGGTGACTCACGGGATCTGGG | 703
44 | CCGGGACCGCGGCTTGGGCTCACGGCCACTGCCGAC | 703
45 | TCTGGGAGATGGAGTTCACAGCGCTGCGGGGCCGGA | 674
46 | TTTAATTCTGTGGTTAGAAGTAAAAGGACGTAAAGG | 3370
47 | ACACCTCAGCAAGTGGCAGAGACCACAACAAGTCAG | 952
48 | AGGCTTTCTGTTTTATCTCGTGTGTGTGGTGCACCA | 886
49 | AGGCTTTGCTGCCACAAACTTTCGTGCCACGAACCT | 779
50 | AAGAAAGGTTCCAGCCTGCGCCCTGCTACCGCGGCG | 738
51 | GACCTTCACCCACAAGAACCACCTCCTCTCAGTAAA | 1950
52 | GGGGACGAAGCGGTCTCGGTTCAGCCCGGCTGGGAG | 692
53 | CTGCCATGAAGGGTTCTGGTTTGAGGTCTCCTCTTA | 741
54 | TCGGGAGGTGGCATGCTGACTCACCTGTGGCTTGTT | 797
55 | ACCCCGAAAGTGTGGGCGCGGCTGCGGTTTAACCCG | 7200
56 | CAACGCTTGCCGACCGCCAGCAGGAGGTGGTGGGCG | 755
57 | CTCTGGCAGGGAGCTCTGAGGGCTAAACCACAAAAA | 1560
58 | GTAGCCGGGTGTTACGGAGCGCTGCGGGCAAAGCAG | 671
59 | GTAGTAAGTTGTGGTTAAAAGAGAGGACGTTCAGAG | 7590
60 | TTAACTCCACAGAAGAATAAACCACCACCGCTCACC | 1060
61 | CGACTGGAACCACTCTGAGGCGCTGCCGCAGACACC | 1040
62 | GACAACCTACCACAGCCTTCCTTTCGGGCGCTCAGG | 1040
